# “And” between values parts separate entries of the source, which are not always exact repeats. Equal entries are not always repeated. Records with an inconclusive call do not appear. Where a structure was tested more than once in an assay, its records may differ in their call. The source made the active and inactive calls. Unless noted, calls follow the shape of the dose curve; as a rule, active = well fitted curve in either direction with a large enough effect (not every such curve was filed as active); inconclusive = small, poorly fitted or top-dose-only effect, or another doubt; inactive = flat fitted curve, though single readings scatter.
# What was measured:
# [1] = AP1 Signaling Pathway (AID 357); conditions: ME-180 AP-1-bla reporter, EGF-induced, beta-lactamase ratio, 5 h;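 also: ME-180 reporter cells stimulated with EGF at its EC50 level; % is scaled to controls: 0 for no effect and ±100 for the full control effect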
# In short: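 A ratiometric CCF4 readout (405 nm excitation; 460 and 530 nm emission) quantified AP-1-driven beta-lactamase in ME-180 cells after 5 h with compound and EC50 EGF; AC50 values were derived for activators and inhibitors.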
# [2] = target: Cytochrome P450 1A2 (Homo sapiens) (UniProt P05177); assay: p450-cyp1a2 (AID 410; calls by dose curve; also: potency is read from the fitted curve at half-maximal effect;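 as to activity change, negative = inhibition: -100% = full effect of reference inhibitor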); conditions: recombinant CYP1A2, luciferin-ME demethylation, luminescence; series mostly up to 57 µM
# Chain of Cytochrome P450 1A2 (Homo sapiens) (P05177 whole entry, looked up): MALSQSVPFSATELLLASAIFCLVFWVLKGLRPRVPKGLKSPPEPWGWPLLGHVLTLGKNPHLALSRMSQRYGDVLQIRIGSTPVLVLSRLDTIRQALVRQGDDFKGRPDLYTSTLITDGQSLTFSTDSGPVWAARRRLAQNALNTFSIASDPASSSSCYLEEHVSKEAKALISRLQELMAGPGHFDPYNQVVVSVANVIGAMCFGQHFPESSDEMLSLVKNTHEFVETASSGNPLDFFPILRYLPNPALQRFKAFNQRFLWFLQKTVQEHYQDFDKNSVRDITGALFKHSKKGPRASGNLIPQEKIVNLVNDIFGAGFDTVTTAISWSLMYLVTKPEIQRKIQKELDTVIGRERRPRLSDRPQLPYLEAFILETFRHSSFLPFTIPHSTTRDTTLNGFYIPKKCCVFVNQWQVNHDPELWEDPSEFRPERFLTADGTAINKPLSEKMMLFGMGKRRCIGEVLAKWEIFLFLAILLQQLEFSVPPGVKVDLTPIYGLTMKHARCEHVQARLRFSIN
# In short: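 O-Demethylation of luciferin 6' methyl ether by human CYP1A2 is monitored as luciferase luminescence. Substrate sits at Km (100uM); enzyme is 20nM. Values are scaled to 57 uM furafylline as maximal inhibition.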
# [3] = NFAT Signaling Pathway (AID 444); conditions: Jurkat NFAT-bla M1, carbachol, beta-lactamase ratio, 5 h;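 also: carbachol stimulus at about its EC50 of 1 µM final; % is scaled to controls: 0 for no effect and ±100 for the full control effect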
# In short: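 Jurkat cells carrying an NFAT-driven β-lactamase reporter and co-transfected muscarinic M1 receptor were treated with compound plus carbachol (1 uM final, an EC50 level) for 5 h at 37 °C. CCF4 loading followed for 1 h at RT; 460/530 nm ratio gave %activity.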
# [4] = Stat Signaling Pathway (AID 446); conditions: ME-180 (cervical carcinoma) SIE beta-lactamase reporter, IL-6 stimulated, 5 h;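 also: ME-180 cervical cancer cells given 40 pM IL-6 alongside compound; SIE-controlled beta-lactamase reporter measured as 460/530 nm FRET emission ratio; % is scaled to controls: 0 for no effect and ±100 for the full control effect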
# In short: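 FRET read-out (405 nm excitation, 460/530 nm emission) of a beta-lactamase reporter under a STAT-inducible element in ME-180 cervical carcinoma cells. Cells with compound receive 40 pM IL-6 for 5 h. Values are normalised to AC90 stimulation and AC90 JAK-inhibitor controls.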
# [5] = Cell Viability - BJ (AID 421; calls by dose curve;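 also: potency is read from the fitted curve at half-maximal effect; cells exposed to compound for 40 hours at 37 °C before readout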); conditions: BJ fibroblast viability, qHTS
# In short: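 Cytotoxicity as drop in intracellular ATP (CellTiter-Glo, 20 min RT) after 40 hr compound exposure of BJ fibroblasts at 37 °C. Titrations scaled between DMSO and 100 uM tamoxifen, Hill-fitted for AC50.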
# [6] = Cell Viability - Hek293 (AID 427;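 active = compounds whose dose-response curve shows a full or clear partial loss of cell viability, called from curve shape rather than a numeric limit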;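 also: potency is read from the fitted curve at half-maximal effect; cells exposed to compound for 40 hours at 37 °C before reading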); conditions: qHTS
# In short: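 Luminescent ATP content (CellTiter-Glo, 20 min at room temperature) was measured after a 40 hr, 37 °C compound exposure of HEK293 cells. AC50 values came from Hill-equation fits of qHTS concentration-response data normalized to DMSO and 100 uM tamoxifen.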
# [7] = Cell Viability - HepG2 (AID 433; calls by dose curve;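 also: potency is read from the fitted curve at half-maximal effect; potency for ATP loss meaning cytotoxicity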); conditions: qHTS
# In short: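 Cytotoxicity read as ATP loss (CellTiter-Glo luminescence) after 40 hr compound exposure of HepG2, 1500 cells/well, 37 °C. AC50 by Hill equation; 0% set by DMSO, 100% inhibition by 100 uM tamoxifen.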
# [8] = Cell Viability - MRC5 (AID 434; calls by dose curve;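 also: potency is read from the fitted curve at half-maximal effect; cells exposed to compound for 40 hours at 37 °C; potency reflects cytotoxicity seen as loss of intracellular ATP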); conditions: MRC5 lung fibroblast viability, qHTS
# In short: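 Decrease in intracellular ATP, quantified by luciferase light output, reflects compound toxicity toward MRC5 cells exposed for 40 hr in complete culture medium. Concentration-response curves, scaled between DMSO and 100 uM tamoxifen, gave AC50 values.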
# [9] = Cell Viability - SK-N-SH (AID 435; calls by dose curve; also: potency is read from the fitted curve at half-maximal effect); conditions: SK-N-SH neuroblastoma cell viability qHTS
# In short: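 qHTS cytotoxicity: CellTiter-Glo ATP luminescence after 40 h compound exposure of human neuroblastoma SK-N-SH cells at 37 °C. AC50 derived by Hill-equation fitting, with DMSO as basal and 100 uM tamoxifen as full inhibition.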
compound,measurement,setting,value
NCc1cc(=O)[nH]o1,"activity change, negative = inhibition",[1]; at 38 µM (top of the series),1.2% (inactive)
same,Potency,[2],inactive
same,"activity change, negative = inhibition",[3]; at 38 µM (top of the series),7.89% (inactive)
same,"activity, negative = inhibition",[4]; at 38 µM (top of the series),-1.4% (inactive)
CCCN1CCC[C@H](c2cccc(O)c2)C1,"activity change, negative = inhibition",[1]; at 38 µM (top of the series),-0.74% (inactive) and -8.16% (inactive)
same,Potency,[2],inactive
same,"activity change, negative = inhibition",[3]; at 38 µM (top of the series),-6.4% (inactive) and -13.2% (inactive)
same,"activity, negative = inhibition",[4]; at 38 µM (top of the series),0.0297% (inactive) and 5.34% (inactive)
CC(=O)NCCc1c[nH]c2ccccc12,"activity change, negative = inhibition",[1]; at 38 µM (top of the series),3.76% (inactive)
same,Potency,[2],15.8 µM (active)
same,"activity change, negative = inhibition",[3]; at 38 µM (top of the series),5.76% (inactive)
CCCCc1ccc(C(=O)O)nc1,"activity change, negative = inhibition",[1]; at 17.2 µM (top of the series),-4.11% (inactive)
same,"activity change, negative = inhibition",[1]; at 38 µM (top of the series),-6.7% (inactive)
same,Potency,[2],31.6 µM (active) and inactive
same,"activity change, negative = inhibition",[3]; at 17.2 µM (top of the series),-0.081% (inactive)
same,"activity change, negative = inhibition",[3]; at 38 µM (top of the series),6.08% (inactive)
same,"activity, negative = inhibition",[4]; at 17.2 µM (top of the series),6.81% (inactive)
same,"activity, negative = inhibition",[4]; at 38 µM (top of the series),9.55% (inactive)
Cn1cnc(CCN)c1,"activity change, negative = inhibition",[1]; at 38 µM (top of the series),7.44% (inactive)
same,Potency,[2],inactive
same,"activity change, negative = inhibition",[3]; at 38 µM (top of the series),6.43% (inactive)
same,"activity, negative = inhibition",[4]; at 38 µM (top of the series),0.0099% (inactive)
C#CCOC(=O)C1=CCCN(C)C1,"activity change, negative = inhibition",[1]; at 38 µM (top of the series),16.6% (inactive)
same,"activity change, negative = inhibition",[3]; at 38 µM (top of the series),44.2% [activator] (active)
same,"activity, negative = inhibition",[4]; at 38 µM (top of the series),14.7% (inactive)
CC(=O)OCC1=C(C(=O)O)N2C(=O)[C@@H](N)[C@@H]2SC1,"activity change, negative = inhibition",[1]; at 17.2 µM (top of the series),2.29% (inactive)
same,Potency,[2],inactive
same,"activity change, negative = inhibition",[3]; at 17.2 µM (top of the series),-6.12% (inactive)
same,"activity, negative = inhibition",[4]; at 17.2 µM (top of the series),-1.03% (inactive)
CCCN1CCO[C@@H]2c3cc(O)ccc3OC[C@H]21,"activity change, negative = inhibition",[1]; at 38 µM (top of the series),-14.2% (inactive) and 2.45% (inactive)
same,"activity change, negative = inhibition",[3]; at 38 µM (top of the series),8.87% (inactive) and 8.95% (inactive)
same,"activity, negative = inhibition",[4]; at 38 µM (top of the series),12% (inactive) and -17.6% (inactive)
CNCCc1c[nH]c2ccc(O)cc12,"activity change, negative = inhibition",[1]; at 38 µM (top of the series),7.75% (inactive)
same,Potency,[2],inactive
same,"activity change, negative = inhibition",[3]; at 38 µM (top of the series),12.8% (inactive)
same,"activity, negative = inhibition",[4]; at 38 µM (top of the series),-2.52% (inactive)
CC1=NN=C(c2ccc(N)cc2)c2cc3c(cc2C1)OCO3,"activity change, negative = inhibition",[1]; at 38 µM (top of the series),-19.4% (inactive)
same,Potency,[2],31.6 µM (active)
same,"activity change, negative = inhibition",[3]; at 38 µM (top of the series),7.54% (inactive)
CC[C@@H]1C(=O)OC[C@@H]1Cc1cncn1C,"activity change, negative = inhibition",[1]; at 17.2 µM (top of the series),-3.08% (inactive) and 5.87% (inactive)
same,"activity change, negative = inhibition",[3]; at 17.2 µM (top of the series),75.4% [activator] (active)
same,"activity, negative = inhibition",[4]; at 17.2 µM (top of the series),1.99% (inactive) and 5.87% (inactive)
O=C(O)Cc1cnc[nH]1,"activity change, negative = inhibition",[1]; at 38 µM (top of the series),10.5% (inactive)
same,Potency,[2],inactive
same,"activity change, negative = inhibition",[3]; at 38 µM (top of the series),-2.43% (inactive)
same,"activity, negative = inhibition",[4]; at 38 µM (top of the series),-3.06% (inactive)
COc1ccc2c(c[n+](C)c3c4cc5c(cc4ccc23)OCO5)c1OC,"activity change, negative = inhibition",[1]; at 38 µM (top of the series),1.37% (inactive)
same,Potency,[2],10 µM (active)
O=c1cccc2n1CC1CNC[C@H]2C1,"activity change, negative = inhibition",[1]; at 17.2 µM (top of the series),-4.28% (inactive)
same,Potency,[2],inactive and 31.6 µM (active)
same,"activity change, negative = inhibition",[3]; at 17.2 µM (top of the series),-12.9% (inactive)
same,"activity, negative = inhibition",[4]; at 17.2 µM (top of the series),6.88% (inactive)
c1ccc2sc(C3(N4CCCCC4)CCCCC3)cc2c1,"activity change, negative = inhibition",[1]; at 38 µM (top of the series),-1.54% (inactive)
same,Potency,[2],inactive
same,"activity, negative = inhibition",[4]; at 38 µM (top of the series),-24.8% (inactive)
C[C@@H]1O[C@H](C[N+](C)(C)C)C[C@H]1O,"activity change, negative = inhibition",[1]; at 38 µM (top of the series),15.5% (inactive)
O=C(O)CC[N+](=O)[O-],"activity change, negative = inhibition",[1]; at 38 µM (top of the series),-8.61% (inactive)
same,Potency,[2],inactive
same,"activity change, negative = inhibition",[3]; at 38 µM (top of the series),10% (inactive)
same,"activity, negative = inhibition",[4]; at 38 µM (top of the series),1.14% (inactive)
NCCc1c[nH]c2ccccc12,"activity change, negative = inhibition",[1]; at 38 µM (top of the series),-5.53% (inactive)
same,Potency,[2],3.16 µM (active)
same,"activity change, negative = inhibition",[3]; at 38 µM (top of the series),-3.55% (inactive)
same,"activity, negative = inhibition",[4]; at 38 µM (top of the series),-11.1% (inactive)
CC(C)Oc1cccnc1N(C)C1CCN(Cc2ccccc2)CC1,"activity change, negative = inhibition",[1]; at 38 µM (top of the series),2.27% (inactive)
same,Potency,[2],inactive
CN(C)[C@@H]1C(=O)C(C(N)=O)=C(O)[C@@]2(O)C(=O)C3=C(O)c4c(O)cccc4[C@@](C)(O)[C@H]3[C@H](O)[C@@H]12,"activity change, negative = inhibition",[1]; at 17.2 µM (top of the series),12.6% (inactive)
same,Potency,[5],> 92 µM (inactive)
same,Potency,[6],> 92 µM (inactive)
same,Potency,[7],> 92 µM (inactive)
same,Potency,[8],> 92 µM (inactive)
same,Potency,[9],> 92 µM (inactive)
same,"activity change, negative = inhibition",[3]; at 17.2 µM (top of the series),0.604% (inactive)
same,"activity, negative = inhibition",[4]; at 17.2 µM (top of the series),3.84% (inactive)
O=C1CCCN1CC#CCN1CCCC1,"activity change, negative = inhibition",[1]; at 38 µM (top of the series),8.1% (inactive)
same,Potency,[2],inactive
same,"activity, negative = inhibition",[4]; at 38 µM (top of the series),-7.65% (inactive)
Clc1cnc(Oc2ccc(Oc3ncc(Cl)cc3Cl)cc2)c(Cl)c1,"activity change, negative = inhibition",[1]; at 38 µM (top of the series),8.39% (inactive)
same,Potency,[2],inactive
same,"activity, negative = inhibition",[4]; at 38 µM (top of the series),1.75% (inactive)
CN[C@@H]1C[C@@H](c2ccc(Cl)c(Cl)c2)c2ccccc21,"activity change, negative = inhibition",[1]; at 38 µM (top of the series),23.3% (inactive)
same,"activity change, negative = inhibition",[3]; at 38 µM (top of the series),-14.3% (inactive)
CNCCc1ccc(O)c(O)c1,"activity change, negative = inhibition",[1]; at 38 µM (top of the series),-12.9% (inactive)
same,"activity change, negative = inhibition",[3]; at 38 µM (top of the series),4.43% (inactive)
same,"activity, negative = inhibition",[4]; at 38 µM (top of the series),-23.7% (inactive)
c1ccc(CCCN2CCN(CCOC(c3ccccc3)c3ccccc3)CC2)cc1,"activity change, negative = inhibition",[1]; at 38 µM (top of the series),-23% (inactive)
same,"activity change, negative = inhibition",[3]; at 38 µM (top of the series),-82.7% (active)
same,"activity, negative = inhibition",[4]; at 38 µM (top of the series),-17.9% (inactive)
C[C@]12N[C@H](Cc3ccccc31)c1ccccc12,"activity change, negative = inhibition",[1]; at 38 µM (top of the series),-6.02% (inactive) and 8.41% (inactive)
same,Potency,[2],inactive
same,"activity change, negative = inhibition",[3]; at 38 µM (top of the series),-11.3% (inactive) and -3.27% (inactive)
same,"activity, negative = inhibition",[4]; at 38 µM (top of the series),16.1% (inactive) and 6.66% (inactive)

# Source: PubChem BioAssay (NCATS)
